# Laboratory results reported in the supplement of paper PMC10646978.
# ± gives the standard deviation.
# How the values were obtained:
# Conditions in all cases: modulator concentration 10 µM
# [1] = system: RAW-Dual (murine macrophage reporter line); test: NF-kB reporter (SEAP) activity fold change vs agonist alone; higher = enhanced NF-kB activity
# Summary of the method: (§1)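 Overnight stimulation with a PRR agonist followed pre-incubation for 1 hour at 37 °C with compound at 10 μM final. This was done in RAW-Dual murine macrophage reporter cells seeded at 50 000 per well in 384-well plates. NF-κB (SEAP, QUANTI-Blue absorbance at 620 nm) and IRF (Lucia luciferase, QUANTI-Luc luminescence) were read from the supernatant. Each reporter's fold change relative to the mean agonist-only control on the same plate was averaged over replicate plates.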
# [2] = system: RAW-Dual (murine macrophage reporter line); test: IRF reporter (Lucia luciferase) activity fold change vs agonist alone; higher = enhanced IRF activity
# Summary of the method: as §1
# [3] = system: RAW-Dual (murine macrophage reporter line); test: viability score (confluency relative to resting cells, overnight) (fraction); higher = more viable, active = viable (0.7 or more)
# Summary of the method: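 In 384-well plates, RAW-Dual macrophages received compound at a final 10 μM overnight. Two confluency masks were then made with IncuCyte software from IncuCyte images of all imaged wells. The viability score is defined as confluency relative to resting cells. Passing the cutoff required both masks to lie above 70% of resting cells.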
# [4] = agonist: CpG ODN 1826 0.5 ug/mL
SMILES,"NF-kB reporter [1, 4]",NF-kB reporter ([1]; agonist: LPS 0.1 ug/mL),NF-kB reporter ([1]; agonist: MPLA […]),IRF reporter ([2]; agonist: 3'3'-cGAMP 10 ug/mL),IRF reporter ([2]; agonist: LPS 0.1 ug/mL),IRF reporter ([2]; agonist: MPLA […]),viability score [3]
CC1(C)COC(=O)C1=NNc1ccc([N+](=O)[O-])cc1,1.02 ± 0.1,1.09 ± 0.073,1.03 ± 0.039,1.03 ± 0.21,1.05 ± 0.13,1.18 ± 0.1,0.998 (active)
O=C(Nc1ccncc1)c1ccc(OCC2CCOCC2)nc1,1.15 ± 0.063,1.39 ± 0.12,1.28 ± 0.082,1.22 ± 0.083,1.28 ± 0.11,1.24 ± 0.34,0.996 (active)
CCOC(=O)C1=C(C)NC(C)=C(C(=O)OC)C1c1ccc(Cl)cc1 (configuration not stated),0.607 ± 0.14,0.448 ± 0.035,0.563 ± 0.062,1 ± 0.057,1.01 ± 0.1,1.26 ± 0.21,0.598 (inactive)
Cc1nccn1CC1CCc2c(c3ccccc3n2C)C1=O.Cl.O.O (configuration not stated),0.604 ± 0.09,0.917 ± 0.11,0.765 ± 0.044,0.832 ± 0.025,1.35 ± 0.14,1.01 ± 0.15,0.284 (inactive)
Cc1cc(NC(=O)CC(C)C)ccc1N1CCCCC1=O,1.03 ± 0.097,1.03 ± 0.085,0.936 ± 0.11,1 ± 0.065,1.23 ± 0.11,1.14 ± 0.32,1.01 (active)
CCS(=O)(=O)N1CCN(c2ccc(Nc3ncc(C(N)=O)c(NC4CC4)n3)cc2)CC1.Cl,1.08 ± 0.046,0.355 ± 0.033,0.622 ± 0.042,0.0973 ± 0.0051,0.301 ± 0.072,0.324 ± 0.081,0.899 (active)
Cc1ccc(CCNc2ccccc2C)cn1,1.05 ± 0.084,0.931 ± 0.11,1.2 ± 0.12,1 ± 0.067,1.35 ± 0.21,1.73 ± 0.39,0.993 (active)
O=C(Nc1ccc(F)cc1)c1ccccc1Br,1.06 ± 0.092,1.06 ± 0.069,1 ± 0.065,0.73 ± 0.055,1.06 ± 0.065,1.04 ± 0.22,0.979 (active)
CN(C(=O)c1cncc(F)c1)C1CN(c2ccc3nnc(C4CC4)n3n2)C1,0.937 ± 0.055,0.988 ± 0.078,0.83 ± 0.082,0.956 ± 0.087,0.991 ± 0.14,0.859 ± 0.4,1 (active)
Cc1c(Cl)ccc2c1NC(C(=O)O)C1CC=CC21 (configuration not stated),0.814 ± 0.045,1.05 ± 0.092,0.755 ± 0.063,0.615 ± 0.034,1.19 ± 0.091,1.13 ± 0.099,0.994 (active)
O=C(Nc1ccccn1)NC1CCS(=O)(=O)C1 (configuration not stated),0.659 ± 0.37,0.918 ± 0.22,0.748 ± 0.14,0.881 ± 0.12,1.34 ± 0.085,1.23 ± 0.23,0.948 (active)
O=C(O)CCCCCN1C(=O)C(=Cc2cn(-c3ccccc3)nc2-c2cccs2)SC1=S,1.02 ± 0.063,1.12 ± 0.12,1.01 ± 0.059,1.03 ± 0.038,1.27 ± 0.082,1.06 ± 0.11,1 (active)
CCOc1ccc(CN(CCc2ccc3c(c2)OCO3)Cc2cccc3ccccc23)cc1,0.73 ± 0.071,0.888 ± 0.074,1.07 ± 0.074,0.619 ± 0.061,0.908 ± 0.045,1.04 ± 0.18,0.998 (active)
CC(=C(C#N)C(=O)NCc1ccccc1)N(C)C,0.808 ± 0.077,0.883 ± 0.1,1.08 ± 0.11,0.966 ± 0.045,1.22 ± 0.1,1.26 ± 0.17,1.02 (active)
O=C1c2cccc3c2[C@H](CCC3)CN1[C@@H]1CN2CCC1CC2 [Prestw-1783],0.953 ± 0.06,0.913 ± 0.13,0.788 ± 0.031,0.63 ± 0.024,0.824 ± 0.044,0.752 ± 0.08,0.995 (active)
Cc1cccc(CSc2nn3c(=O)c(C)nnc3s2)c1,1.06 ± 0.086,0.937 ± 0.1,0.907 ± 0.085,0.925 ± 0.031,1.25 ± 0.2,1.26 ± 0.25,1.01 (active)
CC(/C=C1\SC(=S)N(CC(=O)O)C1=O)=C\c1ccccc1,0.7 ± 0.036,0.822 ± 0.093,1.05 ± 0.094,0.977 ± 0.048,1.4 ± 0.29,1.66 ± 0.52,0.962 (active)
CC(=O)Nc1ccc(C(=O)Nc2ccccc2)c(NC(C)=O)c1,1.11 ± 0.088,0.852 ± 0.14,1.09 ± 0.051,0.726 ± 0.035,0.875 ± 0.087,0.747 ± 0.071,0.997 (active)
COc1cc2c(cc1OC)C(=O)C(CC1CCN(Cc3ccccc3)CC1)C2 (configuration not stated),0.586 ± 0.14,0.954 ± 0.058,1.05 ± 0.066,0.797 ± 0.027,0.813 ± 0.096,0.897 ± 0.11,0.99 (active)
Cc1c(C)c2c(c(C)c1O)CCC(C)(C(=O)O)O2 (configuration not stated) [Prestw-530],1.14 ± 0.13,1.03 ± 0.078,0.98 ± 0.03,0.986 ± 0.042,0.98 ± 0.054,1.03 ± 0.1,0.998 (active)
Nc1nonc1C(=O)NN=Cc1cc(Br)c(O)c(Br)c1,1.05 ± 0.085,1.01 ± 0.076,1.03 ± 0.054,0.938 ± 0.11,1.08 ± 0.12,1.05 ± 0.23,0.997 (active)
CCCc1nc(C(C)(C)O)c(C(=O)OCc2oc(=O)oc2C)n1Cc1ccc(-c2ccccc2-c2nnn[nH]2)cc1 [Prestw-1190],1.09 ± 0.18,1.15 ± 0.2,1 ± 0.15,0.916 ± 0.036,0.987 ± 0.094,1.14 ± 0.15,1 (active)
OC1(c2ccc(Cl)c(C(F)(F)F)c2)CCN(CCCC(c2ccc(F)cc2)c2ccc(F)cc2)CC1,0.101 ± 0.0057,0.173 ± 0.12,0.103 ± 0.0063,0.0719 ± 0.0038,0.145 ± 0.11,0.0408 ± 0.004,0.0235 (inactive)
CNc1nc(Nc2ccc(C)c(C)c2)c2nccnc2n1,0.992 ± 0.063,1.03 ± 0.092,1.09 ± 0.09,0.992 ± 0.069,1.01 ± 0.19,1.22 ± 0.42,0.929 (active)
NC(=O)c1ncn([C@@H]2O[C@H](CO)[C@@H](O)[C@H]2O)c1O,0.723 ± 0.23,1.08 ± 0.069,0.898 ± 0.05,1.02 ± 0.085,1.04 ± 0.086,1.16 ± 0.094,0.998 (active)
COc1ccc(-n2cnc3cc(NC(C)=O)ccc32)cc1,0.978 ± 0.18,0.973 ± 0.089,0.885 ± 0.07,0.861 ± 0.025,1.19 ± 0.15,1.14 ± 0.12,1.01 (active)
